The source of these data is PubChem BioAssay (EPA / NIEHS).

Records with an inconclusive call do not appear. Calls of active or inactive are those of the source. The calls were made as follows: active = hit-call score of the fitted dose curve at least 0.9, where 1 is the maximum; inconclusive = response in the unintended direction; inactive = score below 0.9.

The nature of the test: Tanguay_ZF_120hpf_PE_legacy: (Legacy) Oregon State University Tanguay Lab 120 Hour Post-fertilization zebrafish Assay for Pericardial Edema (AID 2283640).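 As to AC50: potency for increased incidence of pericardial edema versus DMSO baseline.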 On the procedure:
Tanguay_ZF_120hpf_legacy is a whole embryo, multiplexed endpoint assay using zebrafish larvae exposed for 120 hours post fertilization on a 96-well plate.Tanguay_ZF_120hpf_PE_legacy is one of one assay component(s) measured or calculated from the Tanguay_ZF_120hpf_legacy assay. It is designed to make measurements of zebrafish development as detected with brightfield microscopy of developing zebrafish embryos.Data from the assay component Tanguay_ZF_120hpf_PE_legacy was analyzed into 1 assay endpoints. This assay endpoint, Tanguay_ZF_120hpf_PE_legacy, was analyzed in the positive analysis fitting direction relative to DMSO as the negative control and baseline of activity. Using a type of morphology reporter, gain-of-signal activity can be used to understand changes in developmentals as they relate to the whole embryo. To generalize the intended target to other relatable targets, this assay endpoint is annotated to the zebrafish development intended target family, where the subfamily is embryonic morphogenesis.
Zebrafish husbandry: Tropical 5D wild-type adult zebrafish were housed in at an approximate density of 1000 per 100 gallon tank at the Sinnhuber Aquatic Research Laboratory, Oregon State University, Corvallis, OR. Each tank was kept at standard laboratory conditions of 28C on a 14-h light/10-h dark photoperiod in fish water consisting of reverse osmosis water supplemented with a commercially available salt (Instant Ocean). Spawning funnels were placed into the tanks the night prior, and embryos were collected and staged. […] Ten microliters of each row of dilution plate 2 was added to 2 exposure plates. The final DMSO concentration used was 0.64% (vol/vol). Thirty-two embryos were also exposed to 5uM trimethyltin chloride (positive control). Plates were sealed to prevent evaporation and foil covered to reduce light exposure and kept in a 28C incubator. Embryos were statically exposed until 120 hpf. At 24 hpf, embryos were assessed for photomotor response using a custom photomotor response analysis tool (PRAT) and for developmental toxicity endpoints (MO24: mortality at 24 hpf, DP: developmental progression, SM: spontaneous movement, and NC: notochord distortion). At 120 hpf, locomotor activity was measured using Viewpoint Zebralab and assessed for 18 endpoints. Zebrafish acquisition and analysis program (ZAAP), a custom program designed to inventory, acquire, and manage zebrafish data, was used to collect developmental endpoints as either present or absent (i.e., binary responses were recorded). If mortality occurred for an embryo (at either 24 or 120 hpf), the non-mortality endpoints were not measured.
On to `CN(C)C(=S)S`, for which the AC50 is 3.42 µM (active).
For `Cc1cc(C)cc(C)c1`, the result was inactive.
Turning to `Oc1cc(Cl)c(Cl)cc1Cl`, the call was inactive.
Turning to `CC(C)O.CC(C)O.OCCN(CCO)CCO.OCCN(CCO)CCO.[Ti]`, the outcome was inactive.
Regarding `Oc1c(Cl)cc(Cl)cc1Cl`, the compound was classed as inactive.
With `CCCCCCCCCCCCc1cccc(S(=O)(=O)O)c1`, the outcome was inactive.
For `OCCN(CCO)CCO`, the compound was classed as inactive.
As for `Clc1cccc(Cl)c1`, the outcome was inactive.
Take `Clc1cccc(Cl)c1Cl`: the outcome was inactive.
Still for that read-out and setting: the result for `N#Cc1cccnc1` reads “inactive”; that for `O=C(O)C1(c2ccc3c(c2)OC[C@H](Cc2ccc(-c4ccccc4)cc2)[C@H]3O)CCCC1`, “inactive”; that for `O=C(N[C@H]1CN2CCC1CC2)c1ccc2c(c1)OCCO2`, “inactive”.
Still for that read-out and setting: the result for `CC(C)(C)c1ccccc1O` reads “inactive”.

A word on the AC50: it is the concentration at which the activity in the assay is half-maximal.
